Out of some 420,000 compounds screened, about 50,000 (12%) were called active. About 26% were inconclusive and are not listed. Many of the other results were omitted from the sample, so actives are more common in it than they were. A number with no mark means an inactive call. The call rests on the fitted dose curve; in most records, active means well fitted inhibition curve with a large enough effect; inconclusive means small, poorly fitted or top-dose-only effect; inactive means flat fitted curve, though single readings scatter.
Test: qHTS for Inhibitors of human tyrosyl-DNA phosphodiesterase 1 (TDP1): qHTS in cells in presence of CPT; further: nearly all actives have a fitted effect of over 55% in size
Settings: chicken DT40 Tdp1-/-;hTDP1 cells + 20 nM CPT, ATP luminescence, 48 h; series mostly up to 46.2 µM; activity change, negative = growth inhibition: at the top concentration
Outline: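 Chicken DT40 Tdp1-/- cells stably complemented with human TDP1 were seeded at 400 cells/well in medium containing 20 nM camptothecin, exposed to pin-transferred compounds, and grown at 37 °C for at least 48 hr. Viability was read as ATP luminescence.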
On the % scale 0 is the no-effect control and ±100 the full control effect; potency means the concentration at half of the fitted maximal effect.

| Compound | activity change, negative = growth inhibition | Potency |
| --- | --- | --- |
| CCOc1ccc(NC(=O)Cn2c(C)ccc(C#N)c2=O)cc1 | -0.0068% |  |
| Cc1ccc(/C=N/NC(=O)c2sccc2OCc2ccc(F)cc2)cc1 |  | 16.4 µM (active) |
| CS(=O)(=O)N(CC(=O)NC1CCCC1)Cc1ccc(F)cc1 | -5.58% |  |
| O=c1cc(-c2ccccc2)n2c(SCc3ccccc3)nnc2[nH]1 | 10% |  |
| CCCOc1ccc(N/C=C/C(=O)C(C)(C)C)cc1 | -14.5% |  |
| O=C(c1c(F)cccc1F)N1CCN(c2ncc(Br)cn2)CC1 | 20.1% |  |
| CCOC(=O)c1c(C)[nH]c(C)c1S(=O)(=O)N(C)CC(=O)Nc1ccccc1C | -0.387% |  |
| O=C(NCc1ccncc1)C1CCCN(S(=O)(=O)c2ccc(Br)cc2)C1 (centres undefined) | -26% |  |
| Cc1cccc(NC(=O)C(C)SCc2ccccc2)c1 (centres undefined) | -16.9% |  |
| O=C(Nc1ccc2c(c1)OCO2)c1ccc(N2C(=O)c3ccccc3C2=O)cc1 | -4.6% |  |
| CC(=O)c1cccc(OCc2cc(C(=O)NC(C)Cc3cccnc3)no2)c1 (centres undefined) |  | 16.4 µM (active) |
| CN(CC(=O)Nc1ccccc1C(F)(F)F)C(=O)Cc1ccccc1F | -12.4% |  |
| Cc1ccc(NC(=O)CN2C(=O)NC(C)(c3ccc(Cl)cc3)C2=O)c(Br)c1 (centres undefined) | -19.5% |  |
| COc1ccc(N2CCC(N3CCN(C)C(CCO)C3)CC2)cc1 (centres undefined) | -4.48% |  |
| CCCCN(C(=O)c1nn(C)c(=O)c2ccccc12)c1c(N)n(CCC)c(=O)[nH]c1=O | 1.59% |  |
| O=C(O)C(CCc1ccccn1)c1ccccc1 (centres undefined) | 24.6% |  |
| O=C(NNc1nc(N2CCCC2)nc(N2CCCC2)n1)c1ccccc1 | 0.8% |  |
| CCCC1CCC(=NNC(=S)NCCc2ccccc2)CC1 (centres undefined) |  | 16.4 µM (active) |
| CCCCOC(=O)CNc1nnc(SCC(=O)OCC)[nH]c1=O |  | 10.3 µM (active) |
| Fc1ccc(Nc2nnns2)cc1 | -18.8% |  |
| O=C(Nc1nnc(C2CC(=O)N(c3ccc(Cl)cc3)C2)s1)c1ccco1 (centres undefined) | -24% |  |
| CCCCc1nc2c(=O)[nH]c3ccccc3c2o1 | -2.21% |  |
| Cc1ccc(-n2nc(C)c(C(=O)O)c2-n2cccc2)cc1 | -5.51% |  |
| COCCNC(=O)C1(C)CCCN(Cc2cccc(F)c2)C1 (centres undefined) | -22.2% |  |
| O=C(NN=Cc1ccccc1O)NN=Cc1ccccc1O |  | 4.11 µM (active) |
| Cc1cc(C(=O)NC2CCN(Cc3ccccc3)CC2)n[nH]1 | 1.51% |  |
| Oc1ccc(/C=N/N(Cc2ccccc2)c2ccccc2)cc1 | 22.5% |  |

| Compound | activity change, negative = growth inhibition | Potency |
| --- | --- | --- |
| CN(CCN1CCOCC1)Cc1nc(-c2ccc3c(c2)OCO3)no1 | 1.76% |  |
| CCCCCC(=O)N1C[C@H](O)[C@@H](n2cc(COC(=O)c3ccccc3)nn2)C[C@@H]1c1ccc(C)cc1 |  | 0.82 µM (active) |
| Oc1ccc(-c2nnc(Nc3ccccc3)c3ccccc23)cc1 | -4.05% |  |
| Cn1c2ccccc2c2cc(/C=C(\NC(=O)c3ccccc3)C(=O)NCC(=O)O)ccc21 | 7.78% |  |
| c1ccc2c(CNn3cnnc3)cccc2c1 | -4.07% |  |
| CCOCCOC(=O)C1=C(C)NC(=O)NC1c1ccc2c(c1)OCO2 (centres undefined) | -6.39% |  |
| CCNS(=O)(=O)c1cc(-c2nnc(Nc3cccc(C(F)(F)F)c3)c3ccccc23)ccc1C |  | 5.8 µM (active) |
| Cc1ccc(C)c(S(=O)(=O)N2CCCOC2CNC(=O)C(=O)NC2CCCCC2)c1 (centres undefined) | 5.54% |  |
| CCOC(=O)[C@]12CCC=C1N(Cc1ccccc1)C(=O)[C@H](CC(=O)N1CCCC1)C2 | -15.5% |  |
| O=C(Nc1ccc(-c2csc(Nc3cccc(C(F)(F)F)c3)n2)cc1)c1cccc(C(F)(F)F)c1 |  | 9.2 µM (active) |
| COc1cc(OC)cc(-c2nc3ccccc3c(=O)n2NC(=O)c2cccnc2Cl)c1 | 17.5% |  |
| COc1cc2c(cc1OC)CN(C(=O)c1cc(S(=O)(=O)N3CCCCC3)ccc1Cl)CC2 |  | 20.6 µM (active) |
| CC(=O)Nc1c2c(nn1-c1cccc(C)c1)CSC2 | -12.1% |  |
| COc1ccc(NC(=O)CN2C(=O)CSc3ccc(S(=O)(=O)N4CCC(C)CC4)cc32)cc1 | -27.1% |  |
| Cc1c(Cl)cccc1NC(=O)[C@@]1(CC(=O)O)CC(/C=C/c2ccccc2)=NO1 | 3.33% |  |
| CCOC(=O)c1c(NC(=O)CCC(=O)NCc2ccco2)sc2c1CCCC2 | -15.2% |  |
| COC(=O)c1cc(NC(=O)CCc2c(C)nc3c4c(C)cc(C)nc4nn3c2C)cc(C(=O)OC)c1 | -8.98% |  |
| CN(C)/C=C(/C(=O)c1ccccc1Cl)S(C)(=O)=O | -0.266% |  |
| Cc1cc(C)cc(NS(=O)(=O)Cc2ccccc2)c1 | 14.9% |  |
| Cn1c(SCC(=O)N2CCCC2)nnc1-c1ccc2c(c1)OCO2 | 0.427% |  |
| COc1cc(NC(=O)c2nc3ccccc3nc2C)cc(OC)c1OC | -29.3% |  |
| CCOC(=O)c1cc(NC(=O)c2cccnc2)cc(C(=O)OCC)c1 | -8.88% |  |
| Cc1ccc(S(=O)(=O)N(CC(=O)NCc2ccco2)c2ccccc2C)cc1 |  | inactive |
| Cc1c(NC(=S)NC(=O)CCc2ccccc2)c(=O)n(-c2ccccc2)n1C | 6.66% |  |
| O=C(NNS(=O)(=O)c1ccc(Cl)cc1)C1CCN(Cc2ccccc2)CC1 | -15.1% |  |
| CCOc1cccc2cc(C(=O)OCC(=O)Nc3c(C)cccc3CC)c(=O)oc12 | -27.3% |  |
| O=C(O)/C=C/C(=O)Nc1ccc(F)cc1F | 13.5% |  |

— PubChem BioAssay AID686979 (National Center for Advancing Translational Sciences (NCATS), 2013)
